This is an account of results in PubChem BioAssay.

Assay [1] in a line: resazurin metabolic signal in HepG2 cells – cell-based, resazurin fluorescence, 24 h, PK04 Diversity Set, profiling panel (AID 1172). Further: test concentration not given here. The note with it: HepG2 viability, higher = more signal. For orientation: Resazurin is reduced to fluorescent resorufin, in cell work by metabolically active cells.
The nature of assay [2]: budding yeast growth changes without added modifier – OD600, strain BY4716, 24 h, basal condition, primary screen (AID 1173). The conditions noted are these: S. cerevisiae BY4716 growth, OD600, 24 h; higher = more signal, called active from +8 up or from −8 down.
Assay [3] in a line: viability profiling in MM1S myeloma cells – cell-based, resazurin fluorescence, basal, 24 h, PK04 Diversity Set, profiling panel (AID 1174). Further: test concentration not given here. The note with it: higher = more signal, called active from +8 up or from −8 down.
Assay [4] deals with Dihydroorotate dehydrogenase (quinone), mitochondrial (Plasmodium falciparum (isolate 3D7)) (UniProt Q08210). Briefly: inhibition of P. falciparum DHODH – biochemical, C-terminal His tag, absorbance 600 nm, primary screen (AID 1175).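 Further: recombinant parasite enzyme with a five histidine tag at its C terminus; test concentration not given here.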 The conditions noted are these: PfDHODH enzyme, DCIP absorbance 600 nm; higher = more signal, called active from +8 up or from −8 down.
Chain of Dihydroorotate dehydrogenase (quinone), mitochondrial (Plasmodium falciparum (isolate 3D7)) (Q08210 whole entry, looked up): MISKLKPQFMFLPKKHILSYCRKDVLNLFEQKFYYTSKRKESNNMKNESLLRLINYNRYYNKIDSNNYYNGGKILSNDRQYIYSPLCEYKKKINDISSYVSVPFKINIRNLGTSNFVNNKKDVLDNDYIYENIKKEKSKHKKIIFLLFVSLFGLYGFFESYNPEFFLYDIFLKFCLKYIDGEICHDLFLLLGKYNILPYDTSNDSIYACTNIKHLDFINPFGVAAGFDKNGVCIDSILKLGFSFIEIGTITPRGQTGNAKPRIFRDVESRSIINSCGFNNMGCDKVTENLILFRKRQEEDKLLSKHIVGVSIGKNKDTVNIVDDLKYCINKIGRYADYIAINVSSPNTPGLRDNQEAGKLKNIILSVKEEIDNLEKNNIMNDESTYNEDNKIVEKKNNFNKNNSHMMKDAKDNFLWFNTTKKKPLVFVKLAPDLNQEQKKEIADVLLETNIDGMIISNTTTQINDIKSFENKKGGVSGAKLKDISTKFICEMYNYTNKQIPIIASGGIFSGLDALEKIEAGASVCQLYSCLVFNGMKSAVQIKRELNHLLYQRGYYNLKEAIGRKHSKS
Assay [5] in a line: inhibition of PAO1 biofilm formation – strain PAO1, LB-PBS medium, absorbance 600 nm, primary screen (AID 1176). Further: test concentration not given here. The note with it: P. aeruginosa PAO1 growth/biofilm, A600, 12 h; higher = more signal.
The nature of assay [6]: growth modulation of vineyard yeast isolate – strain RM11-1a, OD600, basal, 24 h, primary screen (AID 1177).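 Further: cultures grown under basal conditions with no added stressor; test concentration not given here.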 The note with it: S. cerevisiae RM11-1a growth, OD600, 24 h; higher = more signal, called active from +8 up or from −8 down.
A short description of assay [7]: growth of efflux-deficient E. coli DRC39 – strain DRC39, OD650, 24 h, E. coli filamentation inducers, primary screen (AID 1178).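 Further: growth measured as culture turbidity by optical density at 650 nm; test concentration not given here.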 The note with it: E. coli DRC39 acrAB, higher = more signal, called active from +8 up or from −8 down.
The nature of assay [8]: growth of efflux-deficient E. coli DRC39 – strain DRC39, OD650, 48 h, E. coli filamentation inducers, primary screen (AID 1179).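 Further: screen aims at cell division blockers that make cells filament.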 The note with it: E. coli DRC39 delta-acrAB growth, higher = more signal, called active from +8 up or from −8 down.
A short description of assay [9]: viability profiling in RPMI8226 myeloma cells – cell-based, resazurin fluorescence, basal, 24 h, PK04 Diversity Set, profiling panel (AID 1180).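 Further: RPMI8826 multiple myeloma cell line at 5000 cells per well; test concentration not given here.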 The conditions noted are these: higher = more signal.
The target of assay [10] is E3 ubiquitin-protein ligase XIAP (Homo sapiens) (UniProt P98170). Nature of the assay: small molecules binding XIAP protein – biophysical, small-molecule microarray, fluorescence 635 nm, primary screen (AID 1181).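 Further: score merges 667 nm emission and signal to noise over triplicate slides.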 The conditions noted are these: higher = more signal.
Chain of E3 ubiquitin-protein ligase XIAP (Homo sapiens) (P98170 whole entry, looked up): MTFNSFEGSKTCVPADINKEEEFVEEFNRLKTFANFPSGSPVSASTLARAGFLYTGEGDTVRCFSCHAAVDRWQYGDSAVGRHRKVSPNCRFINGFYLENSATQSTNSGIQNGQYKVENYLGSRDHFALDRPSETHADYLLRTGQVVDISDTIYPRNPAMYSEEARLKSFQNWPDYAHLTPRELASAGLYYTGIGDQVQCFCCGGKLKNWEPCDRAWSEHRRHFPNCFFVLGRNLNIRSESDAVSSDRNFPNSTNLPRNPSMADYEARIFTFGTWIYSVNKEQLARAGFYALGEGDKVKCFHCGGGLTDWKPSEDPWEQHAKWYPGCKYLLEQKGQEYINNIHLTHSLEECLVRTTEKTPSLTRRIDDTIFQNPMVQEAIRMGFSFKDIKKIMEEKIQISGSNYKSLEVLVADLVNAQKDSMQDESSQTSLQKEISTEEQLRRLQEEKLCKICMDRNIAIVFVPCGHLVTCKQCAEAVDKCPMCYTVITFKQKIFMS

Active and inactive are the calls of the source. Unless noted, how the calls were made is not given here.

Regarding `Cc1ccc(S(=O)(=O)N2[C@@H](c3ccccc3)C(C(=O)O)=C[C@H]2C(C)(C)C)cc1`, the z-score in assay [1] is -0.809; in [2] it was -0.535 (inactive); in assay [3], -0.912 (inactive); in assay [5], 0.257 (inactive); in assay [6], -1.13 (inactive); in assay [7], -0.773 (inactive). Moreover, the z-score in assay [8] is -0.0408 (inactive); in assay [9], -2.03. Further, the composite z-score in assay [4] is 0.0392 (inactive); in assay [10], -0.18.

As for `COCCOC(=O)N1C(=O)[C@@]2(c3cc(C#CCNC(N)=O)ccc31)[C@H](C(N)=O)[C@H]1C(=O)O[C@H](c3ccccc3)[C@H](c3ccccc3)N1[C@@H]2c1ccc(O)cc1`, the z-score in assay [1] is 0.296; in assay [2], -0.156 (inactive); in [3], -0.477 (inactive); in assay [5], 1.01 (inactive); in assay [6] it was 0.532 (inactive); in assay [7], 0.769 (inactive). For the same molecule, the z-score in [8] was 1.33 (inactive); in assay [9] it was -0.392. The results for the composite z-score in [4] and in assay [10] were 0.303 (inactive) and -0.245, respectively.

`O=C1O[C@@H](c2ccccc2)[C@@H](c2ccccc2)N2[C@@H](c3ccccc3OCCO)[C@]3(C(=O)Nc4ccc(C#CC5(O)CCCCCC5)cc43)[C@@H](C(=O)N3CCCCCCC3)[C@H]12`: the z-score is -0.225 in assay [1]; 0.866 (inactive) in assay [2]; -0.169 (inactive) in assay [3]; 1.33 (inactive) in assay [5]; 0.312 (inactive) in assay [6]; -0.36 (inactive) in assay [7]. Also, the results for the z-score in assay [8] and in assay [9] were -1.17 (inactive) and -0.186, respectively. Moreover, the composite z-score in [4] is -1.03 (inactive); in assay [10], 1.97.

For `C=C(COC)/C(=C/C[C@@H](OC(C)=O)c1cccc(OCCO)c1)c1cnc2ccccc2c1`, the z-score is -0.469 in assay [1]; -7.06 (inactive) in [2]; -0.732 (inactive) in assay [3]; 0.203 (inactive) in [5]; 0.179 (inactive) in [6]; -0.672 (inactive) in [7]. Further, the z-score is -0.303 (inactive) in assay [8] and -0.311 in assay [9]. Also, the composite z-score in [4] was -7.29 (inactive); in [10] it was 0.133.

For `C=C(C)C1CN([C@H](CO)c2ccccc2)C(=O)/C1=C\c1ccccc1` (stereo not given in full), the z-score in [1] was -0.607; in assay [2], -5.73 (inactive); in assay [3] it was 0.44 (inactive); in assay [5], -0.234 (inactive); in assay [6], 0.119 (inactive); in [7], 0.408 (inactive). The figures for the z-score in assay [8] and in assay [9] were -0.719 (inactive) and 0.064, respectively. In addition, the composite z-score in assay [4] is -2.88 (inactive); in assay [10], 0.126.

In the case of `C=C[C@H](OC)[C@@H](O)c1ccc(OC)c(O)c1`, the z-score is 0.0143 in assay [1]; -0.506 (inactive) in assay [2]; 0.546 (inactive) in assay [3]; 0.65 (inactive) in assay [5]; -0.0878 (inactive) in [6]; 0.37 (inactive) in [7]. Further, the values for the z-score in assay [8] and in assay [9] were 0.905 (inactive) and 0.252, respectively. Moreover, the composite z-score in assay [4] was 0.255 (inactive); in assay [10], -0.289.

Regarding `Cc1ccc(S[C@]2(C(=O)NCCN3CCOCC3)CC(=O)N(C(C)C)[C@@H]2c2ccc(CO)cc2I)cc1`, the z-score in assay [1] was 0.124; in [2] it was -3.26 (inactive); in assay [3], -2.29 (inactive); in assay [5], 0.553 (inactive); in [6], -2.93 (inactive); in assay [7], 1.16 (inactive). Further, the z-score in [8] is 1.65 (inactive); in assay [9], -1.83. Besides, the composite z-score in [4] is -2.11 (inactive); in [10] it was -0.0304.

As for `N#Cc1ccc(NN2C(C(O)c3ccc(B(O)O)cc3)C=CC3CN(c4ccccc4)C(=O)C32)cc1` (stereo not given), the z-score in assay [1] is -0.595; in assay [2], -15.4 (active); in assay [3], -1.25 (inactive); in assay [5] it was 0.475 (inactive); in assay [6], 1.56 (inactive); in assay [7] it was 0.898 (inactive). Further, the z-score in assay [8] was 0.934 (inactive); in assay [9], -0.662. Further, the results for the composite z-score in assay [4] and in assay [10] were -0.883 (inactive) and -0.0917, respectively.

Regarding `CC(=O)NCCCC[C@@H]1NC(=O)[C@H]2C[C@@H](C(=O)O)[C@@H](c3cccc(OCCO)c3)N2C1=O`, the z-score is -0.7 in assay [1]; -0.757 (inactive) in assay [2]; 0.441 (inactive) in assay [3]; 0.118 (inactive) in assay [5]; -0.587 (inactive) in assay [6]; -0.33 (inactive) in [7]. Further, the z-score in [8] was 0.0133 (inactive); in assay [9] it was -0.0778. For the same molecule, the composite z-score in assay [4] was -0.969 (inactive); in [10], -0.138.

On to `CN1C(=O)C2C=CC(C(O)COCc3ccccc3)N(Nc3ccc([N+](=O)[O-])cc3[N+](=O)[O-])C2C1=O` (stereo not given), for which the z-score in assay [1] was -0.473; in assay [2], -2.33 (inactive); in assay [3], -0.407 (inactive); in [5], 0.558 (inactive); in assay [6], 0.288 (inactive); in [7], -0.143 (inactive). Besides, the z-score was -0.445 (inactive) in assay [8] and -0.143 in [9]. The composite z-score was -0.42 (inactive) in [4] and 0.12 in assay [10].

With `COC(=O)C(CC#Cc1ccc2c(c1)[C@]1(C(=O)N2)[C@H](c2ccccc2OCCO)N2[C@H](c3ccccc3)[C@H](c3ccccc3)OC(=O)[C@H]2[C@@H]1C(=O)N1CCN(c2ncccn2)CC1)C(=O)OC`, the z-score in assay [1] is -0.0452; in [2], 2.09 (inactive); in assay [3], -0.935 (inactive); in [5], 2.29 (inactive); in assay [6], 3.65 (inactive); in [7], 0.236 (inactive). Besides, the z-score is -0.11 (inactive) in assay [8] and -4.73 in [9]. For the same molecule, the results for the composite z-score in [4] and in assay [10] were -16.6 (active) and 0.306, respectively.
